# Hits are enriched below; roughly 17% of the tested compounds scored in any of these assays.
# HT1080 IDH1KD tx – toxicity to HT-1080 IDH1 knockdown cells (counter line) | HT-1080 IDH1 knockdown viability, ATP luminescence, 48 h | 2% of 360,000 active | AID 686971 | Potency, µM (doses to about 46.1 µM), inactives show top-dose activity, negative = toxicity, usual class: cytotoxic;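 further: 0% = DMSO wells and -100% = cell-free medium wells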
#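 Knockdown cells (IDH1KD HT-1080) received compounds 2 h after plating at 750 cells/well and were kept 48 h at 37 °C in 5% FBS RPMI. A CellTiter-Glo luminescence read gave % activity for curve fitting.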
# TDP1 cell CPT – DT40-hTDP1 cell growth loss with CPT | chicken DT40 Tdp1-/-;hTDP1 cells + 20 nM CPT, ATP luminescence, 48 h | Potency, µM (highest dose often 46.2 µM), inactives show at the highest dose activity change, negative = growth inhibition, usual class: inhibitors | 12% of 420,000 active; further: on the % scale 0 is the no-effect control and ±100 the full control effect; nearly all actives have a fitted effect of over 55% in size
#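 Chicken DT40 Tdp1-/- cells stably complemented with human TDP1 were seeded at 400 cells/well in medium containing 20 nM camptothecin, exposed to pin-transferred compounds, and grown at 37 °C for at least 48 hr. Viability was read as ATP luminescence.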
# HepG2 tox – HepG2 cytotoxicity, counter-screen for TGF-b inhibitors. AID 588856. 0.76% of 410,000 active. HepG2 CAGA-GFP viability, ATP luminescence, 18 h. Potency, µM (highest dose often 46.1 µM), for inactives: top-dose activity change, negative = cytotoxicity, most hits filed as cytotoxic
#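 CellTiter-Glo luminescence gave cytotoxicity after 18 hours at 37 degrees C. The cells were HepG2 CAGA-GFP in 1% FBS DMEM, stimulated with 500 pg/mL TGF-beta after compound addition. %Activity was normalised to no-cell wells (complete cell-killing) and DMSO (no toxicity), and curves were fitted and classified.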
# HT1080-NT tox – kills 2HG-producing HT-1080-NT fibrosarcoma cells | AID 686970 | HT-1080-NT fibrosarcoma viability, CellTiter-Glo ATP luminescence, 48 h | Potency, µM (titrated, usually from 46.1 µM), without a hit: at the top dose activity, negative = less viability, usual class: cytotoxic | 1.6% of 360,000 active;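 further: NT is the 2HG producing partner of a matched IDH1 knockdown line; 0% = DMSO-treated cells and -100% = media-only wells without cells; nearly all actives have a fitted effect of over 55% in size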
#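 HT-1080-NT; 750 cells/well; 5% FBS RPMI; 48 h compound, 37 degrees C; CellTiter-Glo luminescence; curve fitting and curve-class assignment.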
# DT40 TDP1 no CPT – qHTS for Inhibitors of human tyrosyl-DNA phosphodiesterase 1 (TDP1): qHTS in cells in absence of CPT | DT40 Tdp1-/- hTDP1 cells, no CPT, ATP luminescence, 48 h | Potency, µM (highest dose often 46.2 µM), inactives show at the top dose activity change, negative = growth inhibition, actives largely listed as inhibitors | 15% of 420,000 active; further: on the % scale 0 is the no-effect control and ±100 the full control effect; nearly all actives have a fitted effect of over 55% in size
#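 Compound effects on proliferation are scored in DT40 Tdp1-/-;hTDP1 cells in the absence of CPT. ATP levels (CellTiter-Glo luminescence) are recorded after a ≥48 hr, 37 °C incubation.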
# TGFb inhibitor – inhibitors of TGF-b signaling; AID 588855; 1.2% of 410,000 active; HepG2 CAGA-GFP TGF-b/SMAD3 reporter, GFP fluorescence, 18 h; TGF-beta stimulated, 500 pg/mL final; Potency, µM (top dose mostly 46.1 µM), inactives show at the top dose activity, negative = inhibition, usual class: inhibitors; further: on the % scale 0 is the no-effect control and ±100 the full control effect; nearly all actives have a fitted effect of over 65% in size
#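 TGF-beta reporter screen: HEPG2 CAGA-GFP, 1% FBS, 500 pg/mL TGF-beta final, 18 h; per-cell GFP summed per well; curves fitted and categorized by class.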
# * = called active by the depositor; u = inconclusive; x = no result given; [ ] = remark or other dose. The call rests on the fitted dose curve; in most records, active means well fitted curve in the direction sought with a large enough effect; inconclusive means small, poorly fitted or top-dose-only effect, or another doubt; inactive means no such curve, though single readings can be large; an effect the other way counts as inactive or inconclusive. Potency means the concentration at half of the fitted maximal effect.
SMILES,HT1080 IDH1KD tx,TDP1 cell CPT,HepG2 tox,HT1080-NT tox,DT40 TDP1 no CPT,TGFb inhibitor
Cc1ccc(NC(=O)CN2c3cccc4cccc(c34)S2(=O)=O)cc1S(=O)(=O)N1CCOCC1,-10%,u,-11%,-4%,18µM*,u
CN(CCC#N)C(=O)COC(=O)c1ccccc1C(=O)c1ccc(Cl)c([N+](=O)[O-])c1,16µM*,16µM*,0%,10µM*,u,6%
Cc1ccc(C)c(N2CCN(C(c3ccccc3)c3nnnn3C(C)(C)C)CC2)c1 (stereo not drawn),-6%,-80%,x,-27%,18µM*,x
CCN(CC)S(=O)(=O)c1ccc(S(=O)(=O)N2CCN(C(=O)c3ccco3)CC2)cc1,18%,-15%,-2%,5%,-4%,11%
COCCNC(=O)C1(C)CCCN(Cc2csc(-c3ccc(Cl)cc3)n2)C1 (stereo not drawn),-8%,12µM*,-23%,13%,13µM*,-6%
O=C(Nc1cccc(C(F)(F)F)c1)C1CCCN(S(=O)(=O)c2cccc3nonc23)C1 (stereo not drawn),x,u,0%,x,u,-27%
CCN(Cc1ccccc1)C(=O)c1cc2ccc3cccnc3c2[nH]1,x,u,-63%,x,18µM*,u
CCN(C(=O)CCS(=O)(=O)c1ccc2c(c1)oc(=O)n2C)c1ccc(OC)cc1,0%,-1%,-6%,12%,2%,1%
CCCC(=O)N1CCC1(C)C(=O)Nc1ccc2c(c1)OCCO2 (stereo not drawn),4%,-5%,9%,15%,-24%,1%
Cc1ccc2c(C)c(C(=O)N(Cc3ccc(F)cc3)C3CCS(=O)(=O)C3)oc2c1 (stereo not drawn),-2%,u,-16%,-2%,u,0%
Clc1ccc(SCCN2CCNCC2)cc1,-13%,u,-2%,-12%,18µM*,4%
C/C(=N\NC(=S)Nc1cc(S(=O)(=O)N2CCOCC2)ccc1Cl)c1ccc(N2CCOCC2)cc1,-1%,2.9µM*,1%,-1%,2.6µM*,-2%
CCN1CCN(c2nc(Nc3ccccc3)nc(N)c2[N+](=O)[O-])CC1,12%,-8%,-9%,12%,-1%,u
C=CCOC(=O)c1ccc(-n2cnc(C)n2)nc1,12%,2%,15%,13%,-9%,4%
COc1cccc(Cn2nnc(C(=O)NCCc3ccc(Cl)cc3)c2N)c1,-7%,u,18µM*,-5%,u,u
CCOC(=O)c1ccc2c(c1)N(Cc1cc(C)ccc1C)C(=O)c1ccccc1S2(=O)=O,x,u,1%,x,16µM*,-14%
COc1ccc(CNc2ncncc2-c2ccccc2CN(C)C)c(OC)c1,x,-22%,x,x,-23%,x
COc1ccc(N2CC(C(=O)N[C@@H](C)C(=O)NCc3ccccc3OC)CC2=O)cc1 (stereo partly drawn),0%,5%,-7%,10%,-2%,-2%
Cc1ccc(NC(=O)CCCSc2ccccc2)cc1S(=O)(=O)N1CCOCC1,-1%,3%,6%,-22%,-11%,u
COc1cc(CCCN2CCNC[C@@H]2c2ccccc2)cc(OC)c1OC,-1%,-12%,-11%,5%,3%,-6%

# Screening results as filed in PubChem BioAssay.
